Measured values taken from PubChem BioAssay.
Active and inactive are the calls of the source. Unless noted, the rule behind the calls is not given here.

Tests used:
[1] = HepG2 liver cancer cell viability effects, profiling panel, resazurin fluorescence, 24 h, PK04 Diversity Set (AID 1172); settings: higher = more signal; note: test concentration not given here
[2] = basal S. cerevisiae growth modulation, no modifier, primary screen, OD600, strain BY4716, 24 h, basal condition (AID 1173); settings: OD600, 24 h, higher = more signal, called active from +8 up or from −8 down
[3] = MM1S myeloma cell viability, profiling panel, resazurin fluorescence, basal, 24 h, PK04 Diversity Set (AID 1174); settings: higher = more signal, called active from +8 up or from −8 down;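 note: MM1S multiple myeloma cell line; test concentration not given here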
[4] = molecular target: Dihydroorotate dehydrogenase (quinone), mitochondrial (Plasmodium falciparum (isolate 3D7)) (UniProt Q08210); assay: PfDHODH enzyme inhibitors, primary screen, biochemical, C-terminal His tag, absorbance 600 nm (AID 1175); settings: DCIP absorbance 600 nm, higher = more signal, called active from +8 up or from −8 down;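 note: recombinant parasite enzyme with a five histidine tag at its C terminus; test concentration not given here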
Chain of Dihydroorotate dehydrogenase (quinone), mitochondrial (Plasmodium falciparum (isolate 3D7)) (Q08210 whole entry, looked up): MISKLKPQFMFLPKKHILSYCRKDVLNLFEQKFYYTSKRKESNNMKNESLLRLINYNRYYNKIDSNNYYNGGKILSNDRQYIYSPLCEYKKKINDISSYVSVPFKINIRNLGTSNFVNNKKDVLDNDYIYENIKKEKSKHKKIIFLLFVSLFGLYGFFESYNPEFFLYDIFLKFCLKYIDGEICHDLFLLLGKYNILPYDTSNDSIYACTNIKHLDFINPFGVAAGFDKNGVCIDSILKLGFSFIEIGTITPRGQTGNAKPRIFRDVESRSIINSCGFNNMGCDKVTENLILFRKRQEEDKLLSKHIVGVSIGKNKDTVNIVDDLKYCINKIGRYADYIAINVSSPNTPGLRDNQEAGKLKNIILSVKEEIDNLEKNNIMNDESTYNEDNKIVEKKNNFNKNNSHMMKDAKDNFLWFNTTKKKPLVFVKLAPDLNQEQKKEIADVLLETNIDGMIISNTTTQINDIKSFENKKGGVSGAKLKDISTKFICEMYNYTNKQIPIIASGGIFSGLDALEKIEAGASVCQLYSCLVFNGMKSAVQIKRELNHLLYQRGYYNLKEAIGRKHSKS

[5] = P. aeruginosa biofilm formation inhibitors, primary screen, strain PAO1, LB-PBS medium, absorbance 600 nm (AID 1176); note: test concentration not given here; settings: P. aeruginosa PAO1 growth/biofilm, A600, 12 h; higher = more signal
[6] = S. cerevisiae RM11-1a growth modifiers, primary screen, strain RM11-1a, OD600, basal, 24 h (AID 1177); settings: OD600, 24 h, higher = more signal, called active from +8 up or from −8 down;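 note: cultures grown under basal conditions with no added stressor; test concentration not given here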
[7] = E. coli acrAB mutant growth effects, primary screen, E. coli filamentation inducers, strain DRC39, OD650, 24 h (AID 1178); settings: higher = more signal, called active from +8 up or from −8 down;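 note: growth measured as culture turbidity by optical density at 650 nm; test concentration not given here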
[8] = E. coli acrAB mutant growth effects, primary screen, E. coli filamentation inducers, strain DRC39, OD650, 48 h (AID 1179);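 note: screen aims at cell division blockers that make cells filament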; settings: E. coli DRC39 delta-acrAB growth, higher = more signal, called active from +8 up or from −8 down
[9] = RPMI8226 myeloma cell viability, profiling panel, resazurin fluorescence, basal, 24 h, PK04 Diversity Set (AID 1180); settings: higher = more signal;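 note: RPMI8826 multiple myeloma cell line at 5000 cells per well; test concentration not given here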
[10] = molecular target: E3 ubiquitin-protein ligase XIAP (Homo sapiens) (UniProt P98170); assay: XIAP binders, primary screen, biophysical, small-molecule microarray, fluorescence 635 nm (AID 1181); settings: small-molecule microarray binding, higher = more signal;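 note: score merges 667 nm emission and signal to noise over triplicate slides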
Chain of E3 ubiquitin-protein ligase XIAP (Homo sapiens) (P98170 whole entry, looked up): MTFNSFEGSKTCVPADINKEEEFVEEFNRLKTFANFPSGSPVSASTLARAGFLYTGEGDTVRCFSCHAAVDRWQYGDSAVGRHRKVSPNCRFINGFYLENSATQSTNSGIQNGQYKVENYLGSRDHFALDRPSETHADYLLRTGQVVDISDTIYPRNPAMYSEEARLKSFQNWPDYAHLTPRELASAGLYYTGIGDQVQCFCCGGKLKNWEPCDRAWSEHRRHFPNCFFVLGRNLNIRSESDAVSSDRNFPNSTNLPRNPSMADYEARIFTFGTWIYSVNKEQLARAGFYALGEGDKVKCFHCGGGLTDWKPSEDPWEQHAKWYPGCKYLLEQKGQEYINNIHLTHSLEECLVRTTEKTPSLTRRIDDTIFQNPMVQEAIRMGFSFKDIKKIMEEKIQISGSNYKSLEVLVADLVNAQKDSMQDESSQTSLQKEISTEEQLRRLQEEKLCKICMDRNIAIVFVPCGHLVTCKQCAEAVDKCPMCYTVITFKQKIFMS

Row | SMILES | z-score [1] | z-score [2] | z-score [3] | composite z-score [4] | z-score [5] | z-score [6] | z-score [7] | z-score [8] | z-score [9] | composite z-score [10]
1 | COC(=O)[C@@]1(Cc2ccc(OC)cc2)[C@H]2c3cc(C(=O)N4CCCC4)n(Cc4ccc(S(C)(=O)=O)cc4)c3C[C@H]2CN1C(=O)c1ccccc1 | -0.707 | 0.63 (inactive) | -0.389 (inactive) | -1.16 (inactive) | 0.122 (inactive) | 0.115 (inactive) | -0.867 (inactive) | -0.113 (inactive) | -0.84 | 0.721
2 | O=C1O[C@H](c2ccccc2)[C@H](c2ccccc2)N2[C@H]1[C@@H](C(=O)N1CCCCCCC1)[C@]1(C(=O)Nc3ccc(C#CC4(O)CCCCCC4)cc31)[C@H]2c1ccccc1OCCO | 1.72 | 0.893 (inactive) | -0.382 (inactive) | 0.195 (inactive) | 0.682 (inactive) | 2.45 (inactive) | 0.138 (inactive) | -1.14 (inactive) | -0.443 | 2.12
3 | C[C@]1(C(=O)O)c2ccccc2C(=O)N(Cc2ccc(OC(F)(F)F)cc2)[C@H]1c1ccc(CO)cc1 | 0.0448 | -0.847 (inactive) | 0.0944 (inactive) | -0.295 (inactive) | 0.0993 (inactive) | -0.475 (inactive) | 0.248 (inactive) | -0.0775 (inactive) | 0.441 | 0.265
4 | C[C@@H]1ON(c2ccc(I)cc2)[C@H](c2ccc(OC(=O)OC(C)(C)C)cc2)[C@H]1C(=O)N1C(=O)OC[C@H]1Cc1ccccc1 | 1.14 | -1.24 (inactive) | 1.6 (inactive) | -0.571 (inactive) | 0.294 (inactive) | 0.61 (inactive) | 1.81 (inactive) | 1.2 (inactive) | 1.87 | -0.0448
5 | COc1cc(C(O)C2C=CC3C(=O)N(Cc4ccccc4)C(=O)C3N2n2cnnc2)cc(OC)c1OC (stereo not given) | 0.462 | -0.786 (inactive) | 0.129 (inactive) | -1.12 (inactive) | 1.6 (inactive) | -1.27 (inactive) | 0.904 (inactive) | 0.759 (inactive) | 0.0011 | 0.0546
6 | O=C(CS)NCCCCCNC(=O)[C@@H]1C[C@@H]2C(=O)N[C@@H](Cc3ccccc3)C(=O)N2[C@@H]1c1cccc(OCCO)c1 | -0.528 | 0.0575 (inactive) | -0.513 (inactive) | -0.148 (inactive) | 0.0067 (inactive) | 0.647 (inactive) | 0.403 (inactive) | 0.801 (inactive) | -0.0412 | -0.0911
7 | COC(=O)[C@@]1(Cc2ccc(F)cc2)[C@H]2c3cc(C(=O)N(C)C)n(Cc4c(CO)[nH]cc(C)c4=O)c3C[C@H]2CN1C(=O)c1ccccc1 | -1.03 | 0.966 (inactive) | -1.72 (inactive) | -0.244 (inactive) | 1.79 (inactive) | 0.986 (inactive) | -0.0892 (inactive) | -1.36 (inactive) | -0.932 | 0.0153
8 | O=C(NCCN1CCOCC1)[C@@H]1c2ccccc2C(=O)N(Cc2ccccc2)[C@H]1c1ccc(CO)cc1 | 1.15 | 0.476 (inactive) | 0.802 (inactive) | -0.547 (inactive) | -0.838 (inactive) | 0.496 (inactive) | 0.0077 (inactive) | 0.76 (inactive) | 0.822 | -0.0228
9 | Cc1ccc([C@H]2C(C(=O)O)=C[C@@H](C(C)(C)C)N2S(=O)(=O)c2ccc(C)cc2)cc1 | -0.553 | -0.405 (inactive) | -0.648 (inactive) | -0.241 (inactive) | 0.353 (inactive) | -0.0566 (inactive) | -1.36 (inactive) | -0.387 (inactive) | -2.49 | 0.193
10 | CC(C)[C@H]1NC(=O)[C@@]23C(=O)N[C@@H](Cc4ccccc4)C2[C@H](C)[C@@]2(C)O[C@H]2C3/C=C/CCC/C=C/CNC(=O)[C@H](Cc2ccccc2)NC1=O (stereo not given in full) | -1.15 | -1.76 (inactive) | -0.457 (inactive) | 0.112 (inactive) | -0.471 (inactive) | -0.201 (inactive) | -0.297 (inactive) | -0.786 (inactive) | 0.0125 | -0.039
11 | CC(C)C[C@@H]1NC(=O)[C@H]2C[C@@H](C(=O)NCCCCCN)[C@@H](c3cccc(OCCO)c3)N2C1=O | -0.604 | -0.122 (inactive) | -0.178 (inactive) | -1.36 (inactive) | -0.0491 (inactive) | -2.46 (inactive) | 1.06 (inactive) | 1.61 (inactive) | 0.138 | -0.198
12 | CCCNC(=O)[C@@]1(Sc2ccc(C)cc2)CC(=O)N(C2CCCCC2)[C@@H]1c1ccc(CO)cc1I | -0.0096 | -1.07 (inactive) | 0.0674 (inactive) | -0.198 (inactive) | 0.627 (inactive) | -1.15 (inactive) | 0.29 (inactive) | 0.0883 (inactive) | -1.1 | -0.321
13 | COCCCNC(=O)[C@@]1(Sc2ccc(C)cc2)CC(=O)N(C(C)C)[C@@H]1c1ccc(CO)cc1I | -0.312 | -3.22 (inactive) | -2.35 (inactive) | -0.642 (inactive) | 0.394 (inactive) | -1.82 (inactive) | 0.0841 (inactive) | -0.0194 (inactive) | -1.97 | -0.37
14 | CC(C)CCC[C@@H](C)[C@H]1CC[C@@]2(C)C3=C(CC[C@]12C)[C@@]1(C)CC[C@H](OC(=O)c2ccccc2)C(C)(C)C1CC3 (stereo not given in full) | 0.533 | 0.436 (inactive) | 0.351 (inactive) | -1.48 (inactive) | 0.968 (inactive) | -1.61 (inactive) | 1.94 (inactive) | 1.57 (inactive) | 0.56 | -0.248
15 | Cc1ccc(S[C@]2(C(=O)NCC(C)C)CC(=O)N(C3Cc4ccccc4C3)[C@@H]2c2ccc(CO)cc2I)cc1 | 0.0073 | -1.51 (inactive) | -2.16 (inactive) | -0.0634 (inactive) | 0.503 (inactive) | 0.207 (inactive) | -0.0452 (inactive) | -0.138 (inactive) | -2.55 | -0.214
16 | CN1C(=O)[C@@H]2[C@@H](CC(COc3ccccc3)=C([C@H](O)CCc3ccccc3)[C@@H]2CO)C1=O | 0.358 | -3.31 (inactive) | 0.0223 (inactive) | -0.171 (inactive) | -0.104 (inactive) | -0.136 (inactive) | 2.19 (inactive) | 1.17 (inactive) | 0.685 | 0.0178
17 | Cc1cccc([C@H]2C[C@H]3C(Br)=C[C@@H]2C(=O)[C@]32CO2)c1 | -0.536 | -12.1 (active) | -0.423 (inactive) | 0.288 (inactive) | 0.142 (inactive) | 0.622 (inactive) | 0.906 (inactive) | -0.0628 (inactive) | -0.332 | 0.172
18 | COCCCNC(=O)[C@@]1(c2ccc([N+](=O)[O-])cc2)CC(=O)N(CC23CC4CC(CC(C4)C2)C3)[C@@H]1c1ccc(CO)cc1I | -2.61 | 1.02 (inactive) | -3.15 (inactive) | 1.11 (inactive) | 0.457 (inactive) | 2.43 (inactive) | -0.0284 (inactive) | -0.107 (inactive) | -3.52 | 0.144
19 | COc1cc(NN2C(C(O)c3ccc(I)cc3)C=CC3C(=O)N(c4ccccc4)C(=O)C32)cc(OC)c1OC (stereo not given) | -1.35 | 0.645 (inactive) | -0.694 (inactive) | -0.755 (inactive) | 0.835 (inactive) | 0.0247 (inactive) | 0.456 (inactive) | 0.176 (inactive) | -1.34 | 0.162
20 | C=CCC(OC(C)=O)[C@@H]1[C@@H](N(Cc2ccc(-c3ccccc3)cc2)C(=O)Cc2ccc(F)cc2)c2cc(OCCCO)ccc2N1C(=O)Cc1ccc2ccccc2c1 (stereo not given in full) | 0.487 | -0.0838 (inactive) | 0.821 (inactive) | 0.252 (inactive) | 0.113 (inactive) | -0.177 (inactive) | 0.531 (inactive) | 0.575 (inactive) | 0.486 | -0.455
21 | CCCCNC(=O)c1ccc(C#C[Si](C(C)C)(C(C)C)C(C)C)c(OC(C)=O)c1 | 0.236 | -0.152 (inactive) | 0.219 (inactive) | -1.29 (inactive) | -0.623 (inactive) | 0.0679 (inactive) | 0.119 (inactive) | -0.0634 (inactive) | 0.234 | -0.165
22 | CN(C)C(=O)[C@]1(CCS(=O)(=O)c2ccccc2)N=C(c2ccc(OCCCO)cc2)O[C@@H]1c1ccccc1 | 1.4 | -0.265 (inactive) | -0.342 (inactive) | 0.524 (inactive) | -0.484 (inactive) | -0.315 (inactive) | 0.582 (inactive) | -0.0986 (inactive) | -0.155 | 0.0651
23 | NCCCCCNC(=O)[C@H]1C[C@H]2C(=O)N[C@@H](Cc3ccccc3)C(=O)N2[C@H]1c1ccc(O)cc1 | -0.255 | -0.53 (inactive) | -0.115 (inactive) | 1.21 (inactive) | 0.351 (inactive) | -0.334 (inactive) | 0.442 (inactive) | 0.69 (inactive) | -0.518 | 0.157
24 | CC(C)c1ccc(NN2C(C(O)Cc3ccccc3)C=CC3C(=O)N(c4ccccc4)C(=O)C32)cc1 (stereo not given) | -1.93 | -1.02 (inactive) | -1 (inactive) | -0.335 (inactive) | 0.683 (inactive) | 0.269 (inactive) | -1.12 (inactive) | -1.07 (inactive) | -0.807 | 0.0989
25 | CN1C(=O)C2C(C1=O)C1C=C(CCCO)C2C(c2cccs2)N1Cc1cc2c(cc1Br)OCO2 (stereo not given) | -0.0567 | -1.67 (inactive) | -0.35 (inactive) | -0.539 (inactive) | -0.131 (inactive) | 0.0034 (inactive) | 0.19 (inactive) | -0.512 (inactive) | 0.0707 | 0.176
26 | CCCCCCCCCCC(O)C1C=CC2C(=O)N(c3ccccc3)C(=O)C2N1Nc1ccccc1F (stereo not given) | 0.0366 | 0.864 (inactive) | -0.361 (inactive) | 0.742 (inactive) | 0.819 (inactive) | 0.719 (inactive) | -0.717 (inactive) | 0.555 (inactive) | -0.335 | 0.174
